{"source": "PubChem BioAssay AID602144", "about": "(Vanderbilt Specialized Chemistry Center, 2011)", "target": "Phospholipase D1 (Homo sapiens) (UniProt Q13393)", "experiment": "cellular phospholipase D1 activity inhibition – Calu-1 cells, single concentration (AID 602144);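 note: tested at 200 nM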", "conditions": "cellular PLD1 activity, hits give low values", "note": "Values without a mark were called inactive. Calls of active or inactive are those of the source. Cut-off read from the data, not from the text of the source: active = remaining activity below about 50%; inactive = the rest."}
{"smiles": "O=c1[nH]c2ccccc2n1C1CCN(CCNS(=O)(=O)c2ccc(F)cc2)CC1", "values": [{"measurement": "remaining activity", "value": 129, "unit": "%"}]}
{"smiles": "C[C@@H](CN1CCC(n2c(=O)[nH]c3ccccc32)CC1)NC(=O)C1C[C@H]1c1ccccc1", "note": "(some centres not stated)", "values": [{"measurement": "remaining activity", "value": "25.5% (active)"}]}
{"smiles": "O=C(NCCN1CCC(n2c(=O)[nH]c3ccccc32)CC1)c1cc2ccc3ccccc3c2c2ccccc12", "values": [{"measurement": "remaining activity", "value": 76.6, "unit": "%"}]}
{"smiles": "O=C(NCCN1CCC(n2c(=O)[nH]c3ccccc32)CC1)C1CCCCCCCCCC1", "values": [{"measurement": "remaining activity", "value": 85.9, "unit": "%"}]}
{"smiles": "CCCCS(=O)(=O)NCCN1CCC(n2c(=O)[nH]c3ccccc32)CC1", "values": [{"measurement": "remaining activity", "value": 124, "unit": "%"}]}
{"smiles": "CN(CCN1CCC(n2c(=O)[nH]c3ccccc32)CC1)C(=O)c1ccc2ccccc2c1", "values": [{"measurement": "remaining activity", "value": 75.5, "unit": "%"}]}
{"smiles": "O=C(NCCN1CCN(c2ccncc2)CC1)c1ccc2ccccc2c1", "values": [{"measurement": "remaining activity", "value": 139, "unit": "%"}]}
{"smiles": "O=C(NCCN1CCN(c2ccncc2)CC1)c1ccc(Cl)cc1", "values": [{"measurement": "remaining activity", "value": 121, "unit": "%"}]}
{"smiles": "O=C(NCCN1CCC2(CC1)CNCc1ccccc12)c1cnc2ccccc2c1", "values": [{"measurement": "remaining activity", "value": 95.4, "unit": "%"}]}
{"smiles": "O=C1c2ccccc2C(=O)N1CCCN1CCC(n2c(=O)[nH]c3ccccc32)CC1", "values": [{"measurement": "remaining activity", "value": 76.2, "unit": "%"}]}
{"smiles": "C[C@@H](CN1CCC(n2c(=O)[nH]c3cc(Br)ccc32)CC1)NC(=O)c1ccc(F)cc1", "values": [{"measurement": "remaining activity", "value": "16.1% (active)"}]}
{"smiles": "NC1(CN2CCC(n3c(=O)[nH]c4cc(Cl)ccc43)CC2)CCCC1", "note": "(tested in a mixture with another compound)", "values": [{"measurement": "remaining activity", "value": 70.2, "unit": "%"}]}
{"smiles": "COc1cccc(C(=O)NCCN2CCC(n3c(=O)[nH]c4ccccc43)CC2)n1", "values": [{"measurement": "remaining activity", "value": "39.7% (active)"}]}
{"smiles": "COc1ccc2c(c1)c(CC(=O)NCCN1CCC(n3c(=O)[nH]c4ccccc43)CC1)c(C)n2C(=O)c1ccc(Cl)cc1", "values": [{"measurement": "remaining activity", "value": 98.1, "unit": "%"}]}
{"smiles": "O=C(C1C[C@@H]1c1ccccc1)N1CCC(n2c(=O)[nH]c3cc(Cl)ccc32)CC1", "note": "(some centres not stated)", "values": [{"measurement": "remaining activity", "value": 89.8, "unit": "%"}]}
{"smiles": "C[C@@H](CN1CCC2(CC1)CN(S(C)(=O)=O)c1ccccc12)NC(=O)c1ccc2ccccc2c1", "values": [{"measurement": "remaining activity", "value": 119, "unit": "%"}]}
{"smiles": "O=C(NCCN1CCC2(CC1)CNc1ccccc12)c1cnc2ccccc2c1", "values": [{"measurement": "remaining activity", "value": 126, "unit": "%"}]}
{"smiles": "C[C@@H](CN1CCC(n2c(=O)[nH]c3cc(-c4ccc(C(F)(F)F)cc4)ccc32)CC1)NC(=O)[C@H]1C[C@@H]1c1ccccc1", "values": [{"measurement": "remaining activity", "value": 63.9, "unit": "%"}]}
{"smiles": "O=C(NCCN1CCC(n2c(=O)[nH]c3ccccc32)CC1)c1cc2ccccc2c2ccccc12", "values": [{"measurement": "remaining activity", "value": "7.23% (active)"}]}
{"smiles": "Nc1ccc(C(=O)NCCN2CCC(n3c(=O)[nH]c4ccccc43)CC2)cc1OC(F)(F)F", "values": [{"measurement": "remaining activity", "value": 72.6, "unit": "%"}]}
{"smiles": "O=C(NCCN1CCC2(CCc3ccccc32)CC1)[C@H]1C[C@@H]1c1ccccc1", "values": [{"measurement": "remaining activity", "value": 125, "unit": "%"}]}
{"smiles": "O=C(NCCN1CCC(n2c(=O)[nH]c3ccccc32)CC1)NC(c1ccccc1)c1ccccc1", "values": [{"measurement": "remaining activity", "value": 146, "unit": "%"}]}
{"smiles": "O=C(NCCN1CCC(n2c(=O)[nH]c3ccccc32)CC1)c1cccc2cccnc12", "values": [{"measurement": "remaining activity", "value": "30.7% (active)"}]}
{"smiles": "O=C(NCCN1CCC(C(=O)NCCc2ccccn2)CC1)c1ccc2ccccc2c1", "values": [{"measurement": "remaining activity", "value": 101, "unit": "%"}]}
{"smiles": "O=C(N[C@@H](Cc1ccccc1)CN1CCC(n2c(=O)[nH]c3ccccc32)CC1)c1ccc2ccccc2c1", "values": [{"measurement": "remaining activity", "value": 113, "unit": "%"}]}
{"smiles": "C[C@@H](CN1CCC(n2c(=O)[nH]c3ccccc32)CC1)NC(=O)c1ccc[nH]1", "values": [{"measurement": "remaining activity", "value": "48.2% (active)"}]}
{"smiles": "O=C(NCCN1CCC(n2c(=O)[nH]c3ccccc32)CC1)c1cccc(F)n1", "values": [{"measurement": "remaining activity", "value": "34% (active)"}]}
{"smiles": "O=c1[nH]c2ccccc2n1C1CCN(CCNC(=S)Nc2ccccc2F)CC1", "values": [{"measurement": "remaining activity", "value": 109, "unit": "%"}]}
{"smiles": "O=C(NCCN1CCN(c2ccccn2)CC1)c1ccc(Cl)cc1", "values": [{"measurement": "remaining activity", "value": 153, "unit": "%"}]}
{"smiles": "COc1cccc(N2CCN(CCNC(=O)c3ccc(C(F)(F)F)cc3)CC2)c1", "values": [{"measurement": "remaining activity", "value": 102, "unit": "%"}]}
{"smiles": "O=C(NCCN1CCC2(C=Cc3ccccc32)CC1)c1ccc2ccccc2c1", "values": [{"measurement": "remaining activity", "value": 127, "unit": "%"}]}
{"smiles": "C[C@@H](CN1CCC(n2c(=O)[nH]c3ccc(F)cc32)CC1)NC(=O)c1ccc(F)cc1", "values": [{"measurement": "remaining activity", "value": "16% (active)"}]}
